# Screening data deposited in PubChem BioAssay by National Center for Advancing Translational Sciences (NCATS).
# Hits are enriched below; roughly 12% of the tested compounds scored in any of these assays.
# VP16 counter – inhibits Gal4-VP16 luciferase reporter, ROR gamma counter-screen; Drosophila S2 Gal4-VP16 UAS-luciferase, luminescence, 20 h; Potency, µM (top dose mostly 53.6 µM), actives largely listed as inhibitors; 310,000 compounds, 3.5% hits;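 further: Gal4-VP16 expression switched on by copper sulfate through the metallothionein promoter; nearly all actives have a fitted effect of over 50% in size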
# ALDH1A1 inh – blocks purified human ALDH1A1 activity. AID 1030. P00352. Purified ALDH1A1, NADH fluorescence, propionaldehyde substrate. Potency, µM (top dose mostly 75.3 µM), actives largely listed as inhibitors. 220,000 compounds, 7.3% hits; active means well fitted inhibition curve with a large enough effect, not every such curve was filed as active; inconclusive means small, poorly fitted or top-dose-only effect, or another doubt; inactive means no such curve, though single readings can be large or run the other way
# RORgamma inh – ROR gamma (mouse) transcription inhibition; Drosophila S2 Gal4-RORgamma UAS-luciferase reporter, 20 h; Potency, µM (doses to about 53.6 µM), most hits filed as inhibitors; 310,000 compounds, 5.4% hits; AID 2551; further: nearly all actives have a fitted effect of over 60% in size
# Target sequence (P51450 whole entry, looked up, the tested form may be a part): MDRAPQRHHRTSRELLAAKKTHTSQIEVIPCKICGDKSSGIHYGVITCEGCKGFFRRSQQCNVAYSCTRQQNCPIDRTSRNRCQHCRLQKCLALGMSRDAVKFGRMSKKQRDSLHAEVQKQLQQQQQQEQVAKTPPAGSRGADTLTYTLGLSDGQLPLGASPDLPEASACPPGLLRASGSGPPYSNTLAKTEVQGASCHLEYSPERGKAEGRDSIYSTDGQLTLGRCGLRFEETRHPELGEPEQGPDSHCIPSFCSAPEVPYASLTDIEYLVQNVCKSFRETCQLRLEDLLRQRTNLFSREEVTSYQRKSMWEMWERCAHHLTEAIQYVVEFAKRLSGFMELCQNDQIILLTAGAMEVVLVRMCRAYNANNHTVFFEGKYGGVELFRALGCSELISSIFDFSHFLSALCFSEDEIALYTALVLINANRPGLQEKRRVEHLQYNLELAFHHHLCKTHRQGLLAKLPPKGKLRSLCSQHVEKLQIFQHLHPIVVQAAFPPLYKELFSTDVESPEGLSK
#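 Schneider cells (Drosophila), stable Gal4 DBD–ROR gamma + UAS-luc; 1 hr cmpd preincubation; Cu2+ induction 700 uM final; 20 hr ambient; luminescence.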
# Sfp inh – Sfp phosphopantetheinyl transferase inhibition | 310,000 compounds, 3.5% hits | Biochemical Sfp PPTase activity, qHTS | Q9F4F7 | AID 1490 | Potency, µM, actives largely listed as inhibitors;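 further: the enzyme is Sfp with the accession as filed and its product quenches rhodamine fluorescence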
#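 Sfp 15 nM + cpd, 15 min RT; start w/ rhodamine-CoA 5 uM, BHQ-2-YbbR 12.5 uM (final); 50 mM Hepes pH 7.6, 10 mM MgCl2, 0.01% NP-40, 0.01% BSA; read 525/598 nm at 0 and 30 min.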
# PLK1 PBD inh – PLK1 (human) polo-box domain binding inhibition; P53350; Plk1 PBD binding of FITC phosphopeptide, fluorescence polarization; Potency, µM, actives largely listed as inhibitors; 360,000 compounds, 2.8% hits; AID 720504; further: series mostly up to about 57 µM; nearly all actives have a fitted effect of over 65% in size
# Hits are given with their value; n = inactive; u = inconclusive; x = not tested or not shown; [ ] = remark or other dose. Unless noted, the call rests on the fitted dose curve; in most records, active means well fitted curve in the direction sought with a large enough effect; inconclusive means small, poorly fitted or top-dose-only effect, or another doubt; inactive means no such curve, though single readings can be large; an effect the other way counts as inactive or inconclusive.
SMILES,VP16 counter,ALDH1A1 inh,RORgamma inh,Sfp inh,PLK1 PBD inh
Cc1ccccc1[N+](=O)[O-],n,n,n,x,n
O=C(N/N=C/c1c(O)n(Cc2ccc(F)cc2)c(=O)[nH]c1=O)c1ccccc1,n,n,13µM,n,n
CC(=O)c1ccc2c(c1)C1C(Cl)C(Sc3ccccc3[N+](=O)[O-])CC1C(c1ccccc1)N2 (stereo not drawn),n,7.9µM,n,n,15µM
CCOC(=O)C1=C(N)OC2=C(C(=O)CCC2)C12C(=O)N(CC(N)=O)c1ccccc12 (stereo not drawn),n,n,n,n,n
O=C(N/N=C/c1c(O)n(CCC2=CCCCC2)c(=S)[nH]c1=O)c1ccccc1,u,u,5µM,n,u
Cc1cccc(C(=O)NC(Oc2ccccc2)C(Cl)(Cl)Cl)c1 (stereo not drawn),n,n,n,n,15µM
Fc1cccc(CCNCc2ccccn2)c1,n,n,n,56µM,n
O=[N+]([O-])c1ccccc1-c1ccccc1,n,u,n,x,x
CN(C)S(=O)(=O)c1ccc(C(=O)NNc2nc(-c3ccccc3)c3cc(Br)ccc3n2)cc1,u,u,7.1µM,n,n
O=C(N/N=C/c1c(O)n(CCC2=CCCCC2)c(=O)[nH]c1=O)c1ccccc1,u,u,11µM,n,n
COc1cc2cc(c1Cl)N(C)C(=O)C[C@H](OC(=O)C(C)C)[C@]1(C)O[C@@H]1[C@@H](C)[C@H]1C[C@](O)(NC(=O)O1)[C@@H](OC)/C=C\C=C(\C)C2,x,n[13.5 µM],x,x,x
CC[C@H](CO)NC(=O)[C@H]1C=C2c3cccc4[nH]cc(c34)C[C@@H]2N(C)C1,n,n,n,n,x
c1ccc(CNCCc2ccc3c(c2)OCO3)nc1,n,n,n,n,n
CCOC(=O)C1=C(N)Oc2ccccc2C12C(=O)N(CC(=O)OC)C(CC(=O)OC)=C2C(=O)OC (stereo not drawn),n,1.3µM,n,n,n
CCCOC(=O)[C@@H]1[C@@H](C(=O)O)[C@H]2CC[C@@H]1O2,x,n[13.5 µM],x,x,x
COC(=O)OCC12CCC(O1)C1(C)C(=O)OCC21 (stereo not drawn),n,n,n,n,24µM
O=c1c2ccccc2nc(-c2ccc([N+](=O)[O-])cc2)n1-c1ccccc1,n,3.2µM,n,n,n
COc1ccc(C(C#N)N2CCOCC2)cc1 (stereo not drawn),n,35µM,u,n,n
CC(C)[C@@H](C)/C=C\[C@@H](C)[C@@H]1CC[C@H]2C3=CC=C4C[C@@H](O)CC[C@]4(C)[C@H]3CC[C@]21C,x,n[13.5 µM],x,x,x
Cc1ccccc1-n1c(-c2ccco2)nc2ccccc2c1=O,n,n,n,n,n
CN1CC[C@@]2(C)c3cc(O)ccc3N(C)[C@@H]12,n,n,n,n,5.3µM
Cc1cccc(-n2c(-c3ccc([N+](=O)[O-])cc3)nc3ccccc3c2=O)c1,n,u,n,n,n
O=C(O)c1cccc([As]=[As]c2cccc(C(=O)O)c2)c1 (stereo not drawn),x,n[13.5 µM],x,x,x
O=c1[nH]c(=O)n(CCC2=CCCCC2)c(O)c1C=Nc1cccc(F)c1,n,u,u,n,n
CN1CCN(c2ccc(NC(=O)Oc3ccccc3)cc2)CC1,n,n,n,n,n
SMILES,VP16 counter,ALDH1A1 inh,RORgamma inh,Sfp inh,PLK1 PBD inh
CC(=O)c1ccc2c(c1)C1C(Cl)C(Sc3ccccc3[N+](=O)[O-])CC1C(c1ccccc1[N+](=O)[O-])N2 (stereo not drawn),n,u,n,u,n
O=C(CNC(=O)c1ccc(Cl)cc1)Nc1ccc(Br)cc1C(=O)c1ccccc1,n,u,u,n,n
CCN1C[C@@]2(COC(=O)c3ccccc3N3C(=O)CC(C)C3=O)CC[C@H](OC)[C@]34C5C[C@@H]6[C@@H](OC)C[C@@](O)(C5[C@H]6OC)[C@@](O)(C13)[C@@H](OC)C24 (stereo partly drawn),n,n,n,n,x
C=CCN1C(=O)C2(C(C(=O)OCC)=C(N)Oc3ccccc32)c2c1c1ccccc1oc2=O (stereo not drawn),n,0.4µM,n,n,n
COC1CC(=C(c2cccs2)c2cccs2)C[N+](C)(C)C1 (stereo not drawn),n,x,n,n,x
CCOC(=O)[C@]12Cc3cc(OC)ccc3[C@H]1N(C)C(=O)c1cc(OC)ccc12,x,x,x,x,9.5µM
CC(C)Br,n,n,n,x,x
CC(C)(C)NC(=O)N1c2ccccc2Sc2ccccc21,u,x,n,n,n
C=CCN1C[C@@H](C)N([C@H](c2ccc(C(=O)N(CC)CC)cc2)c2cccc(OC)c2)C[C@@H]1C,x,n,x,x,x
Cc1cc([N+](=O)[O-])c2ccccc2[n+]1[O-],3.5µM,x,u,n,u
C[C@H](CC(C#N)(c1ccccc1)c1ccccc1)N1CCCCC1,x,n[13.5 µM],x,x,x
C=C(C)C(=O)OCC1CO1 (stereo not drawn),n,u,n,x,x
C[C@@H]1O[C@@H](O[C@H]2C[C@@H](O)[C@]3(CO)[C@H]4[C@H](O)C[C@]5(C)[C@@H]([C@@H]6COC(=O)C6)CC[C@]5(O)[C@@H]4CC[C@]3(O)C2)[C@H](O)[C@H](O)[C@H]1O,x,n,x,x,x
Cn1nc(OC(=O)Nc2ccc(Cl)cc2)cc1C(F)(F)F,n,n,u,n,x
CCCCCCCCCCCCCCC[C@@H](O)[C@@H](N)COP(=O)(O)O,n,n,n,n,x
CCOC(=O)[C@]12Cc3cc(Cl)ccc3[C@H]1N(C)C(=O)c1cc(OC)ccc12,x,x,x,x,11µM
O=C1CC2OCC=C3CN4CCC56c7ccccc7N1C5C2C3CC46 (stereo not drawn),n,x,n,n,x
Cc1ccccc1-n1c(-c2ccc([N+](=O)[O-])cc2)nc2ccccc2c1=O,n,7.9µM,n,n,n
Cn1cc(NC(=O)CCl)cn1,n,18µM,n,n,n
CCCCCN1C(=O)c2cc(OC)ccc2[C@@]2(C(=O)OCC)Cc3cc(OC)ccc3[C@@H]12,x,x,x,x,4.7µM
O=c1[nH]c(=S)n(CCC2=CCCCC2)c(O)c1C=NCc1cccnc1,n,n,n,n,x
CN1CC[C@@]2(C)c3cc(OC(=O)Nc4ccccc4)ccc3N(C)[C@@H]12,x,11µM,x,n,x
Nc1ccc(N)cc1,n,n,n,n,x
CN1CC[C@@]2(C)c3cc(O)ccc3N(C)C2O1 (stereo partly drawn),u,x,u,n,x
Nc1ccccc1N=Cc1c(O)n(CCC2=CCCCC2)c(=O)[nH]c1=O,n,2.8µM,n,n,n
CC1O[C@@H](OC2CC[C@@]3(C=O)C4CC[C@]5(C)C(C6=CC(=O)OC6)CC[C@@]5(O)C4CC[C@]3(O)C2)C(O)C(O)C1O (stereo partly drawn),n,n,n,n,x
O=C(NCc1ccco1)c1ccc(Cn2c(=O)c3ccccc3n(Cc3cccc(F)c3)c2=O)cc1,n,u,n,n,15µM
CCOC(=O)[C@]12Cc3cc(OC)ccc3[C@H]1N(CC(=O)OC)C(=O)c1cc(OC)ccc12,x,x,x,x,13µM
